Measurements taken from PubChem BioAssay (NCI).
Compounds without any hit were thinned out: in the full panel of roughly 83,000, 20% have a hit.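 Method: cells in 96-well plates; compound added at one concentration; 48 h incubation; percent growth measured; values under 10 scored active.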

Columns and labels:
Experiment in all cases: NCI-60 one-dose screen, 48 h (100 = growth as untreated, 0 = no growth, -100 = all killed)
Settings in all cases: 10 µM unless noted
EKVX NSCLC = test system: EKVX NSCLC
SN12C renal = test system: SN12C renal
UO-31 renal = test system: UO-31 renal
TK-10 renal = test system: TK-10 renal
ACHN renal = test system: ACHN renal
CAKI-1 renal = test system: CAKI-1 renal
A498 renal = test system: A498 renal
CCRF-CEM leukemia = test system: CCRF-CEM leukemia
MOLT-4 leukemia = test system: MOLT-4 leukemia
RPMI-8226 leukemia = test system: RPMI-8226 leukemia
OVCAR-8 ovarian = test system: OVCAR-8 ovarian
OVCAR-5 ovarian = test system: OVCAR-5 ovarian
OVCAR-4 ovarian = test system: OVCAR-4 ovarian
SK-OV-3 ovarian = test system: SK-OV-3 ovarian
IGROV1 ovarian = test system: IGROV1 ovarian
OVCAR-3 ovarian = test system: OVCAR-3 ovarian
HS 578T breast = test system: HS 578T breast
NCI/ADR-RES ovarian = test system: NCI/ADR-RES ovarian
T-47D breast = test system: T-47D breast

Measured: growth

CC(C)c1nc(N(C)S(C)(=O)=O)nc(-c2ccc(F)cc2)c1/C=C/[C@@H](O)C[C@@H](O)CC(=O)O
inactive: EKVX NSCLC 91.2% | SN12C renal 96.2% | UO-31 renal 75% | TK-10 renal 107% | ACHN renal 97.1% | CAKI-1 renal 97.6% | A498 renal 56.2% | CCRF-CEM leukemia 104% | MOLT-4 leukemia 109% | RPMI-8226 leukemia 113% | OVCAR-8 ovarian 90.5% | OVCAR-5 ovarian 108% | OVCAR-4 ovarian 100% | SK-OV-3 ovarian 104% | IGROV1 ovarian 105% | OVCAR-3 ovarian 99.4% | HS 578T breast 110% | NCI/ADR-RES ovarian 104% | T-47D breast 99.4%

O=C1c2ccccc2-c2c1nc1ccccc1[n+]2[O-]
inactive: EKVX NSCLC 118% | SN12C renal 100% | UO-31 renal 83.3% | TK-10 renal 116% | ACHN renal 91.4% | CAKI-1 renal 98.2% | A498 renal 103% | CCRF-CEM leukemia 102% | MOLT-4 leukemia 95.8% | RPMI-8226 leukemia 106% | OVCAR-8 ovarian 108% | OVCAR-5 ovarian 94.9% | OVCAR-4 ovarian 115% | SK-OV-3 ovarian 102% | IGROV1 ovarian 99.9% | OVCAR-3 ovarian 107% | HS 578T breast 106% | NCI/ADR-RES ovarian 105% | T-47D breast 107%

COc1ccc(Cn2cc3c(c2-c2ccccc2)CCc2cncnc2-3)cc1
inactive: EKVX NSCLC 48.4% | SN12C renal 62.7% | UO-31 renal 55.2% | TK-10 renal 109% | ACHN renal 76.8% | CAKI-1 renal 36.2% | A498 renal 45.8% | CCRF-CEM leukemia 42.6% | MOLT-4 leukemia 80% | RPMI-8226 leukemia 19.6% | OVCAR-8 ovarian 70.5% | OVCAR-5 ovarian 76.7% | OVCAR-4 ovarian 93.1% | SK-OV-3 ovarian 76.8% | OVCAR-3 ovarian 29.6% | HS 578T breast 63.2% | NCI/ADR-RES ovarian 12.3% | T-47D breast 46.7%

O=C(CCc1nnc2sc(Cc3ccccc3Cl)nn12)c1nc2ccccc2[nH]1
inactive: EKVX NSCLC 91.7% | SN12C renal 91.8% | UO-31 renal 63% | TK-10 renal 144% | ACHN renal 84.7% | CAKI-1 renal 89% | A498 renal 92.3% | CCRF-CEM leukemia 96.1% | MOLT-4 leukemia 72.9% | RPMI-8226 leukemia 94.7% | OVCAR-8 ovarian 93.7% | OVCAR-5 ovarian 105% | OVCAR-4 ovarian 94% | SK-OV-3 ovarian 99.7% | IGROV1 ovarian 90.9% | OVCAR-3 ovarian 82.5% | NCI/ADR-RES ovarian 95.9% | T-47D breast 78.5%

O=C1OCC/C1=C\OCCCO/C=C1\CCOC1=O
inactive: EKVX NSCLC 101% | SN12C renal 99.3% | UO-31 renal 90.7% | TK-10 renal 110% | ACHN renal 103% | CAKI-1 renal 106% | A498 renal 119% | CCRF-CEM leukemia 107% | MOLT-4 leukemia 111% | RPMI-8226 leukemia 105% | OVCAR-8 ovarian 106% | OVCAR-5 ovarian 107% | OVCAR-4 ovarian 99.5% | SK-OV-3 ovarian 114% | OVCAR-3 ovarian 110% | HS 578T breast 112% | NCI/ADR-RES ovarian 104% | T-47D breast 103%

NC(N)=NC(N)=NCCCc1ccccc1
inactive: EKVX NSCLC 31.8% [100 µM] | SN12C renal 79.3% [100 µM] | UO-31 renal 65.9% [100 µM] | TK-10 renal 63.3% [100 µM] | ACHN renal 65.8% [100 µM] | CAKI-1 renal 63.7% [100 µM] | A498 renal 68.3% [100 µM] | CCRF-CEM leukemia 69.1% [100 µM] | MOLT-4 leukemia 73.8% [100 µM] | RPMI-8226 leukemia 62.6% [100 µM] | OVCAR-8 ovarian 71.1% [100 µM] | OVCAR-5 ovarian 76.3% [100 µM] | OVCAR-4 ovarian 70% [100 µM] | SK-OV-3 ovarian 67.7% [100 µM] | IGROV1 ovarian 53.1% [100 µM] | OVCAR-3 ovarian 56.9% [100 µM] | NCI/ADR-RES ovarian 81.2% [100 µM] | T-47D breast 53.7% [100 µM]

COc1ccc(-c2c3c(nn2-c2ccc(N)cc2)CCc2cnoc2-3)cc1OC
inactive: EKVX NSCLC 102% | SN12C renal 92.4% | UO-31 renal 62.1% | TK-10 renal 88.5% | ACHN renal 81.7% | CAKI-1 renal 82.1% | A498 renal 85.3% | CCRF-CEM leukemia 61.5% | MOLT-4 leukemia 86.4% | RPMI-8226 leukemia 60% | OVCAR-8 ovarian 65% | OVCAR-5 ovarian 94.1% | OVCAR-4 ovarian 102% | SK-OV-3 ovarian 124% | IGROV1 ovarian 97.6% | OVCAR-3 ovarian 83.1% | NCI/ADR-RES ovarian 77.6% | T-47D breast 97%

NC(=O)c1ncn([C@@H]2O[C@H](CO)[C@@H](O)[C@H]2O)n1
inactive: EKVX NSCLC 96.9% | SN12C renal 89.3% | UO-31 renal 73.5% | TK-10 renal 95.5% | ACHN renal 83.1% | CAKI-1 renal 85.4% | A498 renal 110% | CCRF-CEM leukemia 76.9% | MOLT-4 leukemia 72.3% | RPMI-8226 leukemia 87.2% | OVCAR-8 ovarian 72.7% | OVCAR-5 ovarian 102% | OVCAR-4 ovarian 92.2% | SK-OV-3 ovarian 96.8% | IGROV1 ovarian 98.9% | HS 578T breast 113% | NCI/ADR-RES ovarian 88% | T-47D breast 89%
